Among the data in PubChem BioAssay (NCI) are growth inhibition values, retold here.

Structures are written as SMILES. Where “and” joins values, the source holds several entries; their conditions need not be identical. Equal values may be shown once. About 79,000 compounds went through this panel and 15% of them were active in at least one assay; those are over-represented in the sample as a whole. Values without a mark were called inactive. Calls of active or inactive are those of the source. No stated cut-off is given here; in the data, active means growth inhibition above about 70%; inactive means the rest.

This test is described as follows: NCI Yeast Anticancer Drug Screen. Data for the mec2-1 strain (AID 157). The following applies: S. cerevisiae mec2-1 strain, at 5.0 µM (retest, dose inferred, filed as 0.5), active compounds read high. In outline: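 Readout is yeast growth inhibition, normalised to vehicle-treated controls, in the mec2-1 strain exposed to compound.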
As for `OCC1OC(n2cnc3c(=S)nc[nH]c32)C(O)C1O` (configuration not stated), the growth inhibition is -14%.
On to `CCOC(=O)C(C(=O)c1ccccc1)C(=O)c1ccccc1`, for which the growth inhibition was 29%.
Consider `COC1/C=C\C=C(/C)C(=O)Nc2cc3nc4ccc(Br)cc4oc-3c(c2=O)CC(C)CC(OC)C(O)C(C)/C=C(\C)C1OC(N)=O` (configuration not stated), for which the growth inhibition is 57%.
For `Nc1ccc([N+](=O)[O-])c(S(=O)(=O)O)c1`, the growth inhibition was -46%.
`CCOc1ccc2ccccc2c1C(Cc1ccc(Cl)cc1)NCCO` (configuration not stated): the growth inhibition was -2%.
In the case of `O=C1C(=Cc2ccc(O)cc2)N=C(c2ccccc2)N1n1c(-c2ccccc2)nc2ccccc2c1=O`, the growth inhibition was -2%.
Regarding `Cc1nc2ccccc2cc1CCl`, the growth inhibition is -44%.
On to `Cc1cc(NS(=O)(=O)c2ccc(N=Nc3cc(N=Nc4ccc(S(=O)(=O)Nc5cc(C)nc(C)n5)cc4)c4c(NC(=O)C(Cl)Cl)cccc4c3OC(=O)C(Cl)Cl)cc2)nc(C)n1` (tested in a mixture with another compound), for which the growth inhibition was 15%.
To `CCCCCCN(CCCCCC)C(=O)C1=C(C)NC(C)=C(C(=O)N(CCCCCC)CCCCCC)C1` belongs -16%.
`O=[N+]([O-])Cc1cnc2nncn2n1`: the growth inhibition is -9%.
`COc1ccc(N/N=C(\CCN(C)C)c2ccccc2)cc1`: the growth inhibition was -2%.
For `O=C(O)/C(=C(/c1ccccc1)c1ccc(Cl)cc1)c1ccccc1`, the growth inhibition was 37%.
On to `c1ccc([P+](CCCCCCCC[P+](c2ccccc2)(c2ccccc2)c2ccccc2)(c2ccccc2)c2ccccc2)cc1`, for which the growth inhibition was 39%.
With `OCCNc1nc(NCCO)c2nc(-c3ccccc3)c(-c3ccccc3)nc2n1` the figure was -3% and 1%.
Regarding `OC(c1ccccc1)(c1ccccc1)c1ccccc1` (tested in a mixture with another compound), the growth inhibition is -7%.
With `CC(=O)Nc1c(Cl)c(Cl)c2c(c1Cl)Cc1cc(Cl)ccc1-2`, the growth inhibition is 99% (active).
As for `Cc1cc(C)nc(NS(=O)(=O)c2ccc(Nc3c4ccccc4nc4c(C(=O)NCCCN(CCO)CCO)cccc34)cc2)n1`, the growth inhibition was -13%.
To `CCn1c2ccccc2c2ccc(N=Cc3ccc(N(C)C)cc3)cc21` belongs -1%.
With `O=C(C(=Cc1ccccc1)C(=O)c1ccccc1)c1ccccc1` the figure was 54%.
To `c1ccc(C2=NC(c3ccccc3)=NS(S3=NC(c4ccccc4)=NC(c4ccccc4)=N3)=N2)cc1` (configuration not stated) belongs 5%; to `Nc1nc(-c2ccccn2)cc2ccccc12`, 25%.
Regarding `CCN(CC)CCCn1c2cc(=O)c(=O)cc-2[nH]c2cc(C)ccc21`, the growth inhibition was 2%.
For the compound `COc1cc(O)ccc1C(=S)SC`, the growth inhibition is 1%.
`O=[N+]([O-])C1=C(c2ccccc2)SC=C(c2ccccc2)S1`: the growth inhibition was -6% and 10%.
In the case of `N#CC1(C2SCCS2=O)C2=C(C(=O)c3ccccc3C2=O)N2CCCC21` (configuration not stated), the growth inhibition was 14%.
To `O=C1C=CC(=O)C(C2OC(=O)C(Br)=C2Br)=C1` (configuration not stated) belongs -21%; to `CN1CCN(CCCN2c3ccccc3Sc3ccc(C(F)(F)F)cc32)CC1`, -9% and -29%.
Take `Cc1ccc(S(=O)(=O)C23C(N=NC2(C)C)C3(C)C)cc1` (configuration not stated): the growth inhibition is 4%.
Consider `COC(=O)C(=O)C(C(=O)C(c1ccccc1)c1ccccc1)c1nc2n(c1O)/C(=N/C(=O)Nc1ccc(Cl)cc1)N=N2` (configuration not stated), for which the growth inhibition is 6%.
Turning to `O=C(O)c1ccc2c(c1)Cc1cc([N+](=O)[O-])ccc1-2`, the growth inhibition is -7%.
`O=c1[nH]c2cc([N+](=O)[O-])ccc2nc1/C=C(\O)c1ccc([N+](=O)[O-])cc1`: the growth inhibition was -4%.
To `c1ccc(C(c2ccccc2)n2ccnc2)cc1` belongs -11%; to `c1ccc2c(c1)CNc1ccccc1-2`, -10%.
With `COC(=O)c1nnn(-c2ccc(S(N)(=O)=O)cc2)c1N`, the growth inhibition was -4%.
With `COC(=O)c1ccc(O)c(OC)c1` the figure was 1%; with `O=c1[nH]c(SCc2c(Cl)c(Cl)c(Cl)c(Cl)c2Cl)nc(=S)[nH]1`, 10%; with `Cc1nc2c(ccc3[nH]c4ccccc4c32)s1`, 9%.
